The supplement of paper PMC11732987, “Enantioselective OTUD7B fragment discovery through chemoproteomics screening and high-throughput optimisation” (Communications Chemistry, 2025)

How the values were obtained:
Assay in all cases: log2 ratio of Biotin-Ahx-Ub-VS probe labelling (fragment/DMSO); higher = less target engagement (more negative = stronger competition), active = hit call of the paper (q ≤ 0.05, log2 ratio ≤ -1)
Conditions in all cases: compound concentration: 200 uM; treatment time: 3 h
USP34 = USP34 (UniProt Q70CQ2)
Method in brief: (§1)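 HEK293T lysate in Tris/CHAPS/IGEPAL buffer with protease inhibitors (495 µg per sample) was given fragment at 200 µM or vehicle for 3 h, in triplicate. It then received Biotin-Ahx-Ub-VS at 0.5 µM final for 1 h. Labelled DUBs were NeutrAvidin-enriched, digested with LysC and trypsin, and run by diaPASEF LC-MS/MS. Values are average log2 fragment/vehicle ratios by unpaired t-test on global-median-normalised Spectronaut quantities of proteins with ≥2 unique peptides.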

USP36 = biological target: T1, USP36 (UniProt Q9P275)
T1 sequence (whole entry): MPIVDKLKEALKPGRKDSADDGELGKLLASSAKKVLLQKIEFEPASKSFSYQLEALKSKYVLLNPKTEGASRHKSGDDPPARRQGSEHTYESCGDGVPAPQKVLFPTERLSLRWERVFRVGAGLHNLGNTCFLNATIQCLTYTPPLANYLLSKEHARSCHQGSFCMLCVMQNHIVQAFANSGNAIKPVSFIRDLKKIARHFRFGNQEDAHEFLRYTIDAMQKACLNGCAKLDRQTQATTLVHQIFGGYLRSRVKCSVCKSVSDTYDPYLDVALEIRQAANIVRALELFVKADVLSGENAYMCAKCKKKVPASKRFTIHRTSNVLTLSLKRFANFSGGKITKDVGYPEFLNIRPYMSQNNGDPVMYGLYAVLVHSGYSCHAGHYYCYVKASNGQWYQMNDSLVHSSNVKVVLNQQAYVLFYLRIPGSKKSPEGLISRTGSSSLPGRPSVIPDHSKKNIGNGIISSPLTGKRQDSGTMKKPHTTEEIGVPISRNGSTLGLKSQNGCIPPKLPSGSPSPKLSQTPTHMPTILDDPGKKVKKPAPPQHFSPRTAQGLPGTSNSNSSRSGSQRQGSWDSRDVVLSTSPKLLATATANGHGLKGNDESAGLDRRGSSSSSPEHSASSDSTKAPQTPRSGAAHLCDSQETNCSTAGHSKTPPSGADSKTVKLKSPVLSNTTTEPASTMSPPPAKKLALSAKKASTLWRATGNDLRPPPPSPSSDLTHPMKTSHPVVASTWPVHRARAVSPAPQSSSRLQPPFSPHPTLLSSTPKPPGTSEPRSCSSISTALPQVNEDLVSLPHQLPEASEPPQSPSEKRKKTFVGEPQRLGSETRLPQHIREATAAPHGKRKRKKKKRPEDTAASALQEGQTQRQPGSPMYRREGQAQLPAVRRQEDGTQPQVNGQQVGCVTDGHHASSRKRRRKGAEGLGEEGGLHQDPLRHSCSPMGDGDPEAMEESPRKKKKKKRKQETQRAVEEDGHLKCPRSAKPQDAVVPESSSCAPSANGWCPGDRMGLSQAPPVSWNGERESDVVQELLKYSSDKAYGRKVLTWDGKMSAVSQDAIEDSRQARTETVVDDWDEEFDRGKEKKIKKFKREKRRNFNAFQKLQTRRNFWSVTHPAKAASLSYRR
Method in brief: as §1

USP38 = biological target: T2, USP38 (UniProt Q8NB14)
T2 sequence (whole entry): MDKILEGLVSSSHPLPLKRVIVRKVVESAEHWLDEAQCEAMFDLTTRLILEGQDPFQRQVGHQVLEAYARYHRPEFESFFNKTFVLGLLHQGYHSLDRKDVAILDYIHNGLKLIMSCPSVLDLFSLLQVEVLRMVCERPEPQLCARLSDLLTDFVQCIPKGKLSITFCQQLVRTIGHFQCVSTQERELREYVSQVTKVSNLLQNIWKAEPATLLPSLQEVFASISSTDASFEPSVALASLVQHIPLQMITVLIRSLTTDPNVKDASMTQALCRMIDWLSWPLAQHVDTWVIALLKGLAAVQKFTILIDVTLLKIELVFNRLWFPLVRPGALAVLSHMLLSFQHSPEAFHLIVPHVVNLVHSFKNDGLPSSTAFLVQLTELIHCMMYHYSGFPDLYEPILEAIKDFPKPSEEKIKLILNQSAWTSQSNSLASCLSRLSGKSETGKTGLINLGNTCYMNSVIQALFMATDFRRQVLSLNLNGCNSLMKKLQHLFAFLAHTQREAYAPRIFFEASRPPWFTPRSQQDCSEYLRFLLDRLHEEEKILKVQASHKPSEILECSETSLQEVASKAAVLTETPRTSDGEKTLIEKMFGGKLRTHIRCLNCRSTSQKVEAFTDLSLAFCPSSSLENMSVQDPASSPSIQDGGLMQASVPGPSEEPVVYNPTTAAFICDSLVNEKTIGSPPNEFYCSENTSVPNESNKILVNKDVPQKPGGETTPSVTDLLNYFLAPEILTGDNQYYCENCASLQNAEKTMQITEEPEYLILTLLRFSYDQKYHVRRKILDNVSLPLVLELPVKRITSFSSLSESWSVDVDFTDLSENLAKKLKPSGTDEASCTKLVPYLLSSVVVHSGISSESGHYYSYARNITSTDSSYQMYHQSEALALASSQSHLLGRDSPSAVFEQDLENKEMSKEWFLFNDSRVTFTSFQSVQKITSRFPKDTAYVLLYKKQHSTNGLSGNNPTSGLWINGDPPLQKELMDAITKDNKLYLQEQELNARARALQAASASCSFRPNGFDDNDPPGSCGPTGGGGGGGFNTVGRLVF
Method in brief: as §1

USP39 = biological target: T3, USP39 (UniProt Q53GS9)
T3 sequence (whole entry): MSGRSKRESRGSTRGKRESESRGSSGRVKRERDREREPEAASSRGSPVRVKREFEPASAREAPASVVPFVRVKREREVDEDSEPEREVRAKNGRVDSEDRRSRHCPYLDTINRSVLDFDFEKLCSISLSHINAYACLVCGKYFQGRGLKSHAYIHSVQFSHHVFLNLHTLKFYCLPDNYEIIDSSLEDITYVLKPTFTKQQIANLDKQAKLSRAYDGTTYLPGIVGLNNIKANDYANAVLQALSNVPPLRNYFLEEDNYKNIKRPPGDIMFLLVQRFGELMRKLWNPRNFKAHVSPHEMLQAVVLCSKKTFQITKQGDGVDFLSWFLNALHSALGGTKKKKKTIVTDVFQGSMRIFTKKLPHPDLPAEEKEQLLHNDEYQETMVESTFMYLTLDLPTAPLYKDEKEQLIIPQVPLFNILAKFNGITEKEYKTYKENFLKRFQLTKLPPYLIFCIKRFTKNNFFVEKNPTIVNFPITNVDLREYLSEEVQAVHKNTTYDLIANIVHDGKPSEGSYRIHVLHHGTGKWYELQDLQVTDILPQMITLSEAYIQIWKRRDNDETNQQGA
Method in brief: as §1

USP4 = biological target: T4, USP4 (UniProt Q13107)
T4 sequence (whole entry): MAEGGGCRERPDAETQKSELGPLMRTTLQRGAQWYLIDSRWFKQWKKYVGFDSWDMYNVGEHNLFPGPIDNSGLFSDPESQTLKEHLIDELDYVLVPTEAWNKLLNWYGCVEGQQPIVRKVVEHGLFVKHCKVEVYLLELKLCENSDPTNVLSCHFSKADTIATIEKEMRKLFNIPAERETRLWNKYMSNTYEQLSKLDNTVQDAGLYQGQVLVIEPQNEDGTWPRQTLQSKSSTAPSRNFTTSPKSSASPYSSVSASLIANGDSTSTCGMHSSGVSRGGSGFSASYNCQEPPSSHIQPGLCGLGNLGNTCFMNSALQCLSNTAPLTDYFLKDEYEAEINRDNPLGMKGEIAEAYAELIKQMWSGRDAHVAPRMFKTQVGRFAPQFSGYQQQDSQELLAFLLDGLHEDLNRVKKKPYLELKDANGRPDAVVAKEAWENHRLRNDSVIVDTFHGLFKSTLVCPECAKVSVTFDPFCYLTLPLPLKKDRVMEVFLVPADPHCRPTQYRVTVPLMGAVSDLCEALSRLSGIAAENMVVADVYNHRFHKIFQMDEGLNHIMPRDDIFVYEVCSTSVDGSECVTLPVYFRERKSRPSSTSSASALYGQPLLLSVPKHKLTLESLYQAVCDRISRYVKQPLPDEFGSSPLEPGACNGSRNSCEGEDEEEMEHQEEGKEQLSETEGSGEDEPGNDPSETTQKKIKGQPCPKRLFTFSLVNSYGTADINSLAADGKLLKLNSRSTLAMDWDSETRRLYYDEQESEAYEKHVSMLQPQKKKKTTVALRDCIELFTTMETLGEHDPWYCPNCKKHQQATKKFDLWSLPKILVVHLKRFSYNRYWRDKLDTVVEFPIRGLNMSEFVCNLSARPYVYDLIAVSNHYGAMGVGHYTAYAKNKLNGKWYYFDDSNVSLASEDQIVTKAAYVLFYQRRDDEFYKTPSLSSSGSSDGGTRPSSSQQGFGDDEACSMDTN
Method in brief: as §1

Measured: log2 ratio of Biotin-Ahx-Ub-VS probe labelling

Sequence of USP34 (Q70CQ2 whole entry, the tested form may be a part): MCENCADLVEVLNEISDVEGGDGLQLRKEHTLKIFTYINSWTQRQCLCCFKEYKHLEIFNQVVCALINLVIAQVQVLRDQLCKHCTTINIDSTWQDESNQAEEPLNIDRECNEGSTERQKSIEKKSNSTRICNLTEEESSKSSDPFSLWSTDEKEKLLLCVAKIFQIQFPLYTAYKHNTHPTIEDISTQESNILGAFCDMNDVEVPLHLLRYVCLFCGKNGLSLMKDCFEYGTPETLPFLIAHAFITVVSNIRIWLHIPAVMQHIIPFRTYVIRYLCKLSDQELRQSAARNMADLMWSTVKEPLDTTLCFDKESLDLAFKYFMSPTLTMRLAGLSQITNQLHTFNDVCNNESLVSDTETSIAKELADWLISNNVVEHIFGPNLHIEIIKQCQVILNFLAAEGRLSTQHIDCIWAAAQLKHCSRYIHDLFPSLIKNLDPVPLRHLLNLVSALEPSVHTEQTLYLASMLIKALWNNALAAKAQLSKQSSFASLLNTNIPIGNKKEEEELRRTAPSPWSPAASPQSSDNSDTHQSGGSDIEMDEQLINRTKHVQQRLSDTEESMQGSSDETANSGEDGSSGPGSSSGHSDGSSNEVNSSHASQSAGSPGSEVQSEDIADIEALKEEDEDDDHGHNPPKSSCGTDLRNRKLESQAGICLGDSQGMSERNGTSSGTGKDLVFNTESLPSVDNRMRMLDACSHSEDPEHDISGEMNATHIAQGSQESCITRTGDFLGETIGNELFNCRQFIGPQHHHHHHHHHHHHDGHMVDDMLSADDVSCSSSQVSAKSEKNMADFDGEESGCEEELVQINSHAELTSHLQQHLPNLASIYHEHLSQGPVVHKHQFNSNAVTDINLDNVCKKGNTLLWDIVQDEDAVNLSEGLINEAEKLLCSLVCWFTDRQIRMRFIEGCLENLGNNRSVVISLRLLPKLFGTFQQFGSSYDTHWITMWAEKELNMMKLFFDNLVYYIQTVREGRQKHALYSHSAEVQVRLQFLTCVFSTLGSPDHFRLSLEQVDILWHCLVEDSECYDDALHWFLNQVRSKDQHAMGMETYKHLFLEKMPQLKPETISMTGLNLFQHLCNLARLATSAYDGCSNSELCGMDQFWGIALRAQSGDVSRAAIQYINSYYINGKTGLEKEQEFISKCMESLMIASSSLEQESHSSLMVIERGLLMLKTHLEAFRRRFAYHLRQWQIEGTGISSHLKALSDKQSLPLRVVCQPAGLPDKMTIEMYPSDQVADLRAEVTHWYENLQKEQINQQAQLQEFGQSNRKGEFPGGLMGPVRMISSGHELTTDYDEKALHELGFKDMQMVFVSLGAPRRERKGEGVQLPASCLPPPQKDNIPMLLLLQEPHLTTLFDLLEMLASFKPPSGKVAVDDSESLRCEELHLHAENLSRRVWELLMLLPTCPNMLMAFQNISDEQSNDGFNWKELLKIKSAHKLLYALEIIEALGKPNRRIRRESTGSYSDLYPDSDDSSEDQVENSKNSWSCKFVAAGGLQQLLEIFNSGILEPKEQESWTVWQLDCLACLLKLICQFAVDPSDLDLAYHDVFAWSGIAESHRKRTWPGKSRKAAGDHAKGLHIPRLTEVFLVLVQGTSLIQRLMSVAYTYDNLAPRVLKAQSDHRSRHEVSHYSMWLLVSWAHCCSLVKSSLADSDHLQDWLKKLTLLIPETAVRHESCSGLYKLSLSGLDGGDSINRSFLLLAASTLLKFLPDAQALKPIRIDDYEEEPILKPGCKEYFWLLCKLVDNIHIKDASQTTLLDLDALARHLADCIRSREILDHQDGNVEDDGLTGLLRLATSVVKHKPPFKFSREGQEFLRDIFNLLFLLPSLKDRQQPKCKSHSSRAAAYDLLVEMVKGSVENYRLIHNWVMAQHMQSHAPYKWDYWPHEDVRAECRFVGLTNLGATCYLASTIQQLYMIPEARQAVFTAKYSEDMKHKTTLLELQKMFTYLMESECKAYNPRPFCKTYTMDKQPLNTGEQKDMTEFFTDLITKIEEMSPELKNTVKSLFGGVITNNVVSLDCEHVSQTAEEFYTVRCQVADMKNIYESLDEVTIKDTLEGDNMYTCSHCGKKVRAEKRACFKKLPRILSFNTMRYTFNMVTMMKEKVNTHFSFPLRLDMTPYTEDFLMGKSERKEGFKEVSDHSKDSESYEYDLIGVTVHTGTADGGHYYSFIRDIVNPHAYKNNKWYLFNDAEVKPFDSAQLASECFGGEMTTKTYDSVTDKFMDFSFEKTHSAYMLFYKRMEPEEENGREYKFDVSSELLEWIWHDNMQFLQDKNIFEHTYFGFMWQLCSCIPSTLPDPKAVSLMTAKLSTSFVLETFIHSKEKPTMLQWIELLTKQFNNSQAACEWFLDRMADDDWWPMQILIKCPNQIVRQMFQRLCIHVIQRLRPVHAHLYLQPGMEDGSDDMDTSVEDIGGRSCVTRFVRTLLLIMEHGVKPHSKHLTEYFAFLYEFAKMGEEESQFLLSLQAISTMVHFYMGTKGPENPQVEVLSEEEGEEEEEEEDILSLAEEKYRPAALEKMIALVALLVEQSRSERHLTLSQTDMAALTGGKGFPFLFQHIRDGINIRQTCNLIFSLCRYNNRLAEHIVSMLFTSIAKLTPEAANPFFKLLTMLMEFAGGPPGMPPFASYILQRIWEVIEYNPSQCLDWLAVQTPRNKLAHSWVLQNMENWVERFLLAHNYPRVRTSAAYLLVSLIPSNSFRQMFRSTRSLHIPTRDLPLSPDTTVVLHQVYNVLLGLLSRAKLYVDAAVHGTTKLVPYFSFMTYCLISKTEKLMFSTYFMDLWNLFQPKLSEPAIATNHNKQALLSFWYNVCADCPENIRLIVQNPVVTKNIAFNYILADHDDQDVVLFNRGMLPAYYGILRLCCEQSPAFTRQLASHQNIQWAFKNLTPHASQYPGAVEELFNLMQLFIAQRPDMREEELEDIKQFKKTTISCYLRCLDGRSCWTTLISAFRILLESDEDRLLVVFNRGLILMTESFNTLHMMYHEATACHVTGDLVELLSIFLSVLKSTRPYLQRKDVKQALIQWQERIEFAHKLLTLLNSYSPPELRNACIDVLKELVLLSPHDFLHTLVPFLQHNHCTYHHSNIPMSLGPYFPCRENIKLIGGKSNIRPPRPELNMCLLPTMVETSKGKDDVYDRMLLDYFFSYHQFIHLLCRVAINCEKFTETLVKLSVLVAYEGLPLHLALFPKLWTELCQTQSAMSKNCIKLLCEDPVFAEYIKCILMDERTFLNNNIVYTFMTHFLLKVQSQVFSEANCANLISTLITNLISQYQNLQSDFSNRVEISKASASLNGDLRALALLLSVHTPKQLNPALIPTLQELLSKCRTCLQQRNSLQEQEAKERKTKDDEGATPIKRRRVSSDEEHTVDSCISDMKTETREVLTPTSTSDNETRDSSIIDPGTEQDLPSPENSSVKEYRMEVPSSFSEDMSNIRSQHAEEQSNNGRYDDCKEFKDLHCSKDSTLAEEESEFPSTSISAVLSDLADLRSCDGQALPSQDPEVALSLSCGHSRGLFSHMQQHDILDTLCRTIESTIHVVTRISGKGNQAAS

CC(NC(=O)CCl)c1noc(Cc2ccccc2)n1 (stereo not given)
inactive: USP34 -0.0517 | USP36 -0.338 | USP38 -0.21 | USP39 -0.245 | USP4 -0.142
